Our source for the PBM binding z-score values is the supplement of paper PMC6555819.

In the first assay the test system is RARg:RXRa (NR concentration 270 nM, RXRa partner concentration 90 nM). Put plainly: PBM binding z-score (relative to random genomic background probes); higher = stronger binding; sequences stand for … in GC…GCGATTGACAGCGTAGAATGAAGG
The procedure, abridged:
(§1)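 Custom Agilent 4×180K protein-binding microarrays carried double-stranded probes. Their 34-nt variable regions held direct-repeat seeds, single-nucleotide variants, half-site ablations and random human genomic background sequences. Arrays were incubated 1 h with ligand-free nuclear receptor dimers in PBS pH 7.4, 2% milk, 0.02% Triton X-100, 1 mM DTT, 0.2 mg/mL BSA and 0.4 mg/ml salmon testes DNA. Antibodies against each partner (one per run) detected binding, and scanned fluorescence was regression-normalized. Binding z-scores use random background probes as reference.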
In the case of ATCGAAATGTCGAGGTGAGTATAGAGAAAGGGAA, the PBM binding z-score was 0.381.
As to ACTAGCAGGCCCAGTTTGGGTCACTCAAACAAAG, the PBM binding z-score amounted to 0.324.
Consider CCTAGTTGGTCGGGAGGTCACACACCGGATATGA, for which the PBM binding z-score was 4.67.
For the sequence ATCTCTAGGTAAAGACAGTTCAGTGAATGCAAAT, the PBM binding z-score was found to be 0.452.
As for CCGATTGGGGCAAGGTTACCATAACGCACAGCCA, the PBM binding z-score was determined as 1.02.
GCTGTTAGGTCAACTGATGGTCAGCTAAAGCTCG had a PBM binding z-score of 5.62.
Sequence AGAATGAGGTTATACGTAGTTCAGGGAAGAAAGT registered a PBM binding z-score of 3.82.
In turn, CCTTGTTGGTCAAGGTCACACACGCTATAGGTAC returned a PBM binding z-score of 4.56.
As for CGTCCAAGGTCAGAGAGGTCAGTTAATGCCGAGT, the PBM binding z-score was 6.43.
TCGAGTAGGTCAGGGGCATTCAGAATGGCGTCGA registered a PBM binding z-score of 3.14.
GCAGACAGGTGAAACGCAGGAAACTCAGGGTGGC came in with a PBM binding z-score of 0.246.
In the case of ACTCGGAGAACAAAGGTCAGAGCTACGCCAGTGA, the PBM binding z-score amounted to 4.46.
The sequence ATCTCTAGGTAAAGATAGATCAGTGAATGCAAAT came in with a PBM binding z-score of 0.264.
Still for that read-out and setting: then CGTCCAAGGGCAAAGGTCAGTGAAGAGATGACGG, with 6.32.
TCTCGGAGGACACGAACGGTCAGAGCTCGACATC showed a PBM binding z-score of 1.02.
Take GCGACTGGGGTATCAGCAGGTTACCATAACTTAA: the PBM binding z-score was determined as 0.223.
The sequence ATCTCTAGGTAAAAAGTTCAGTGAAAGAGAGGAC came in with a PBM binding z-score of 2.69.
Still for that read-out and setting: as for CTCGAAAGGTCGGTTAAGGTGAGTATACGGATAA, the figure is 2.94; as for GCTGCTAGGTCAGGTTGGTCACCTAACGGGTACG, 2.67; as for GGAACGAGGGCAAAGTTGATAGCATCTGTCGACG, 2.18.
In the case of CCTTACGGGTGACTGACAGGTTATAGCATTTGGA, the PBM binding z-score worked out at 1.07.
Same read-out and setting: then AATCCAGGGTCATCGTAGGCCAGAGTACGCACAG, with 5.9.
ACTAGCAGGCCAAGTCTGGGTCACTCAAACAAAG returned a PBM binding z-score of 2.25.
ATCTCTAGGTAAGACTAAGTTCAGTGAAGAACGC: the PBM binding z-score stood at 0.933.
On to CAAACTAGGTCAGCGGAAGGTCAAAGTCCGCATG, for which the PBM binding z-score stood at 7.66.
On the same count and under the same terms, as for GATACAGGGTCAAGGCCGGAGTACGCGTATTGAT, the figure is 5.35; as for GCGTACGGGTCAAAGGTTATAGCATGAATAGAAT, 6.99; as for CGATCGAGGGCATGAGTTGATAGCAAATGCCGAT, 1.06.
On to GTACCTAGGTGAATAGGTCGTTGATGAGTAGGCG, for which the PBM binding z-score was found to be 1.85.
As for TCTATTAGTTTATTAGGGCAACCGAAACAGCGGA, the PBM binding z-score is 1.15.
Same read-out and setting: as for GCTCGGCGGACAAGGTCAGAGCTTTGTCCGTAGA, the figure is 2.59; as for ACTAGCAGGCCAAGGGTCTCTCAAGATTAGTCCG, -0.0301; as for GCTGCTAGGTCAGGTTGGTCAGATAACGGGTACG, 2.71.
GCTAGCAGGCCATTTGAGTCACTCAATGACGGGC: the PBM binding z-score was -0.0759.
In turn, CGAACGAGGGCATGCGTTGATAGCAAATGCCGAT registered a PBM binding z-score of 1.03.
For the sequence AATAGCAGGCCAAGTTTGGGTCACTCAAACAAAG, the PBM binding z-score came to 2.53.
The sequence TCTAGTTCGTCAAAGGTCACACACTCGAAATGCG gave a PBM binding z-score of 6.46.
On the same count and under the same terms, then ACTTACGGGTCAACGAGGTTATAGTACGCGTATA, with 5.7; and AGAATGAGGGCAATGAGTTGATAGCACGGGTGGC, with 1.31; and ACTAGCAGGCCAAGTTTGGGTCACTGAAACAAAG, with 2.54.

The test system of the next assay is RARg homodimer (NR concentration 270 nM). The assay is described as above. The procedure, abridged:
as §1
As for ATCGAAATGTCGAGGTGAGTATAGAGAAAGGGAA, the PBM binding z-score was 0.595.
With ACTAGCAGGCCCAGTTTGGGTCACTCAAACAAAG, the PBM binding z-score worked out at 0.28.
For the sequence CCTAGTTGGTCGGGAGGTCACACACCGGATATGA, the PBM binding z-score is 3.83.
The sequence ATCTCTAGGTAAAGACAGTTCAGTGAATGCAAAT gave a PBM binding z-score of 0.798.
Turning to CCGATTGGGGCAAGGTTACCATAACGCACAGCCA, the PBM binding z-score came to 1.3.
The same measure, in the same setting: as for GCTGTTAGGTCAACTGATGGTCAGCTAAAGCTCG, the figure is 5.67; as for AGAATGAGGTTATACGTAGTTCAGGGAAGAAAGT, 1.45.
CCTTGTTGGTCAAGGTCACACACGCTATAGGTAC gave a PBM binding z-score of 4.95.
The same measure, in the same setting: then CGTCCAAGGTCAGAGAGGTCAGTTAATGCCGAGT, with 7.24.
TCGAGTAGGTCAGGGGCATTCAGAATGGCGTCGA yielded a PBM binding z-score of 3.99.
GCAGACAGGTGAAACGCAGGAAACTCAGGGTGGC came in with a PBM binding z-score of 0.0798.
In turn, ACTCGGAGAACAAAGGTCAGAGCTACGCCAGTGA displayed a PBM binding z-score of 3.88.
Regarding ATCTCTAGGTAAAGATAGATCAGTGAATGCAAAT, the PBM binding z-score was 0.561.
Take CGTCCAAGGGCAAAGGTCAGTGAAGAGATGACGG: the PBM binding z-score stood at 5.49.
Consider TCTCGGAGGACACGAACGGTCAGAGCTCGACATC, for which the PBM binding z-score was found to be 2.34.
For the sequence GCGACTGGGGTATCAGCAGGTTACCATAACTTAA, the PBM binding z-score was -0.199.
Same read-out and setting: then ATCTCTAGGTAAAAAGTTCAGTGAAAGAGAGGAC, with 2.46; and CTCGAAAGGTCGGTTAAGGTGAGTATACGGATAA, with 3.26.
For the sequence GCTGCTAGGTCAGGTTGGTCACCTAACGGGTACG, the PBM binding z-score was determined as 3.43.
On to GGAACGAGGGCAAAGTTGATAGCATCTGTCGACG, for which the PBM binding z-score was 1.82.
As to CCTTACGGGTGACTGACAGGTTATAGCATTTGGA, the PBM binding z-score is 0.559.
AATCCAGGGTCATCGTAGGCCAGAGTACGCACAG: the PBM binding z-score worked out at 5.22.
The same measure, in the same setting: as for ACTAGCAGGCCAAGTCTGGGTCACTCAAACAAAG, the figure is 1.48; as for ATCTCTAGGTAAGACTAAGTTCAGTGAAGAACGC, 0.697; as for CAAACTAGGTCAGCGGAAGGTCAAAGTCCGCATG, 6.32.
For GATACAGGGTCAAGGCCGGAGTACGCGTATTGAT, the PBM binding z-score amounted to 5.4.
Still for that read-out and setting: as for GCGTACGGGTCAAAGGTTATAGCATGAATAGAAT, the figure is 4.57; as for CGATCGAGGGCATGAGTTGATAGCAAATGCCGAT, 1.18.
Take GTACCTAGGTGAATAGGTCGTTGATGAGTAGGCG: the PBM binding z-score turned out to be 0.79.
Still for that read-out and setting: then TCTATTAGTTTATTAGGGCAACCGAAACAGCGGA, with 1.09; and GCTCGGCGGACAAGGTCAGAGCTTTGTCCGTAGA, with 2.54; and ACTAGCAGGCCAAGGGTCTCTCAAGATTAGTCCG, with 0.272.
Take GCTGCTAGGTCAGGTTGGTCAGATAACGGGTACG: the PBM binding z-score came to 3.5.
For GCTAGCAGGCCATTTGAGTCACTCAATGACGGGC, the PBM binding z-score is 0.0765.
Sequence CGAACGAGGGCATGCGTTGATAGCAAATGCCGAT came in with a PBM binding z-score of 1.55.
Consider AATAGCAGGCCAAGTTTGGGTCACTCAAACAAAG, for which the PBM binding z-score was 1.67.
TCTAGTTCGTCAAAGGTCACACACTCGAAATGCG returned a PBM binding z-score of 6.31.
ACTTACGGGTCAACGAGGTTATAGTACGCGTATA showed a PBM binding z-score of 5.01.
For the sequence AGAATGAGGGCAATGAGTTGATAGCACGGGTGGC, the PBM binding z-score was 1.47.
ACTAGCAGGCCAAGTTTGGGTCACTGAAACAAAG displayed a PBM binding z-score of 2.01.
